# Assay results taken from ChEMBL document CHEMBL1157539, “Thousands of chemical starting points for antimalarial lead identification” (Nature, 2010).
# Legend:
# Assay type in all cases: functional
# Plasmodium falciparum [1] = assay: GSK_TCMDC: Inhibition of Plasmodium falciparum 3D7 in whole red blood cells, using parasite LDH activity as an index of growth. Test compounds present at 2uM
# Plasmodium falciparum [2] = assay: GSK_TCMDC: Inhibition of Plasmodium falciparum Dd2 in whole red blood cells, using parasite LDH activity as an index of growth. Test compounds present at 2uM
# HepG2 = assay: GSK_TCMDC: Percent inhibition of human HepG2 cell line. Test compounds present at 10uM.
Structure (SMILES),Inhibition (Plasmodium falciparum [1]) [%],Inhibition (Plasmodium falciparum [2]) [%],Inhibition (HepG2) [%]
COc1ccc(C(=O)NCc2ccc(N)nc2C)cc1Nc1ncc(-c2cccc(N(C)C)c2)cn1,89,68,9
COC(=O)c1sc(-c2ccc(Cl)cc2)cc1N(CCCN1CCC(N2CCCCC2)CC1)S(=O)(=O)c1ccc(C)cc1,100,86,25
COc1cc(Cc2cnc(N)nc2N)cc(OCCCCC2SC(=O)NC2=O)c1Br (stereo not drawn),94,0,15
CC(C)NCc1ccc(-c2cccc(-c3nc4cc(F)ccc4[nH]3)c2)cc1.O=C(O)C(F)(F)F,100,96,14
Cc1ccc(O)cc1Nc1ccnc2ccc(-c3cccc(CNCCN(C)C)c3)cc12,100,46,0
O=C(Nc1ccc(-c2cccc(-c3nc4ccccc4[nH]3)c2)cc1)NC1CC1c1ccccc1 (stereo not drawn),84,6,63
COc1cc2nc(NCC3CCN(c4nc(N)c5cc(OC)c(OC)cc5n4)CC3)nc(N)c2cc1OC,92,73,12
CCCN1CCN(Cc2ccc(C(=O)Nc3ccc(Cl)cc3)cc2)CC1.O=C(O)C(F)(F)F,94,14,48
COc1cccc(C(=O)Nc2ccc(Nc3nc(C)cc(N(C)C)n3)cc2)c1OC,90,9,0
CCN1CCN(c2cc(C)c3cc(NC(=O)c4ccc([N+](=O)[O-])c(C)c4)ccc3n2)CC1,92,39,8
Cc1cc(N)ncc1-c1ccc(NC(=O)Nc2cc(C(F)(F)F)ccc2F)cc1.O=C(O)C(F)(F)F,100,23,15
Cc1cc(N[C@@H](CC(C)C)C(=O)NCc2cccs2)nc(NCCc2cccs2)n1.O=C(O)C(F)(F)F,92,13,0
CCCCN(CCCC)CCCCNc1c2ccc(Cl)cc2nc2ccc(OC)cc12.Cl,100,96,68
CC(C)OCCCNC(=O)c1nc(-c2cccc(C(F)(F)F)c2)sc1C(C)C,94,34,0
COc1cc(C)c(C(O)CNC(C)CCc2ccccc2)cc1C.Cl (stereo not drawn),98,98,1
CCOc1cc2ccccc2cc1CNCCCCCCNCc1cc2ccccc2cc1OCC.CS(=O)(=O)O,100,76,99
O=C(O)C(F)(F)F.Oc1ccc(CN2Cc3ccccc3OC3(CCN(Cc4c[nH]c5cnccc45)CC3)C2)cc1,100,3,17
Cc1ccc2cc(C3NC(=O)c4ccccc4N3)c(Cl)nc2c1 (stereo not drawn),91,38,0

Structure (SMILES),Inhibition (Plasmodium falciparum [1]) [%],Inhibition (Plasmodium falciparum [2]) [%],Inhibition (HepG2) [%]
Nc1ccc(-c2cnc3[nH]cc(-c4ccc(C(=O)O)cc4)c3c2)cn1.O=C(O)C(F)(F)F,97,99,48
COc1ccc(-c2nc(NC(=O)CS(=O)(=O)c3ccc(F)cc3)sc2C)cc1,100,99,20
Cc1[nH]c(C)c(-c2ccc(-c3ccccc3)nc2)c(=O)c1Br,96,95,0
CCC(CC)C(CC(=O)NC(C)(C)CCc1ccccc1OC)Nc1ccc(C#N)c2ccccc12 (stereo not drawn),93,91,9
Cc1ccc(C)c2sc(N3CCN(C(=O)c4ccc([N+](=O)[O-])o4)CC3)nc12,96,89,0
CCOc1cc(C)ccc1C1CCN(CCCCNC(=O)c2cnc(-c3ccc(C(F)(F)F)cc3)[nH]2)CC1,95,97,16
CCN(CCCN1CCCCC1)c1cc(C)nc(Nc2ccc(C)c(Br)c2)n1.O=C(O)C(F)(F)F,100,98,42
Cc1nn(CCOC(=O)NC(NCC2COc3ccccc3O2)C(Cl)(Cl)Cl)cc1[N+](=O)[O-] (stereo not drawn),99,99,0
Cl.N=C(NCCCCC1CCCCC1)c1cccc(C(=N)NCCCCC2CCCCC2)n1,100,19,99
COc1ccc(-c2ccc(NC(=O)c3ccc(C#N)cc3)cc2)cc1CN1CCCC1.O=C(O)C(F)(F)F,95,51,40
CCOC(=O)c1c(C)n(-c2ccc(Cl)cc2)c2ccc(OC(=O)C=Cc3ccccc3)cc12,99,92,3
COc1cc2nc(NCCc3ccccc3)nc(NCc3nccs3)c2cc1OC,99,93,1
Cc1ccc(O)c(Nc2c3c(c(C#N)c4nc5ccccc5n24)CCC3)c1,85,2,7
CC(=O)Nc1ccc(C(=O)Nc2cccc(-c3ccc(-c4nc5cc(C(F)(F)F)ccc5[nH]4)s3)c2)cn1,100,98,42
CCN(CC)CCNc1ccnc2c3ccccc3n(C)c12,100,99,14
CC(C)CCNCC(O)Cn1c2ccc(Cl)cc2c2cc(Cl)ccc21 (stereo not drawn),99,99,36
Cc1cc(=O)c(C2CCC(c3ccc(Cl)cc3)CC2)c(C)[nH]1 (stereo not drawn),88,70,0
CC(C)=CCc1c(-c2ccc(O)cc2O)oc2c3c(cc(O)c2c1=O)OC(C)(C)C=C3 [MORUSIN],89,8,1
